Records with an inconclusive call do not appear. Active and inactive are the calls of the source. Calls come from the whole dose curve; as a rule, active = well fitted cell-killing curve with a large enough effect in the repeat runs; inconclusive = weak or mixed curves, or effect the other way; inactive = flat fitted curve, though single readings scatter.

Results on 16 molecules are retold here after PubChem BioAssay (Tox21).
% is set by controls: 0 for no effect and ±100 for the full control effect; potency is the fitted concentration of half-maximal effect.

This experiment is described as follows: cAMP Responsive Elements (CRE) small molecule agonists, cell-based qHTS assay: qHTS cell viability counter screen (AID 2060914). Note: nearly all actives have a fitted effect of over 50% in size. Conditions: CRE-bla HEK293T viability, CellTiter-Glo luminescence, 5 h; series mostly up to 92.4 µM; activity change, negative = cytotoxicity: at the top concentration. In outline: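 CRE-bla HEK293T cells in 10% dialyzed FBS medium were exposed to compounds for 3 h at 37C after 18 h plating. CellTiter-Glo was then added in the same wells, and luminescence was read after 30 min at room temperature.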
For orientation: In qHTS, concentration-response curves come from the screen itself.
As to `CC(O)C(=O)O` (stereo unspecified), the Potency entry was “inactive”.

Regarding `CCOc1ccc([N+](=O)[O-])cc1`, the “activity change, negative = cytotoxicity” value was -20.2% (inactive). The same measure, in the same setting: the same measure for `CC(=O)O[C@H]1C[C@@H]2CC[C@@H]3[C@H](CC[C@@]4(C)[C@H]3C[C@H]([N+]3(C)CCCCC3)[C@@H]4OC(C)=O)[C@@]2(C)C[C@@H]1N1CCCCC1`: 12% [at 42.5 µM] (inactive); for `[Cl][Pt-2]([Cl])([Cl])[Cl]`: 16.4% (inactive). The same measure, in the same setting: the result for `CCc1nccnc1C` reads 5.21% (inactive); that for `Cc1cccn2c(=O)c(-c3nnn[nH]3)cnc12`, -13.9% [at 18.9 µM] (inactive).

`O=C(O)c1ccc(O)cc1`: the Potency entry is “inactive”. Consider `COc1ccc2[nH]cc(CCNC(C)=O)c2c1`, for which the Potency result was “inactive”. In the case of `Cc1cc(C(C)(C)C)cc(C)c1CC1=NCCN1`, the “activity change, negative = cytotoxicity” value was 2.7% [at 42.5 µM] (inactive). Turning to `CC[C@@H]([C@H](C)O)n1ncn(-c2ccc(N3CCN(c4ccc(OC[C@@H]5CO[C@@](Cn6cncn6)(c6ccc(F)cc6F)C5)cc4)CC3)cc2)c1=O`, the Potency is 26.6 µM (active). Take `CC1=C(/C=C/C(C)=C\C=C\C(C)=C\C(=O)O)C(C)(C)CCC1`: the “activity change, negative = cytotoxicity” value was -14.1% (inactive). With `O=C(O)Cc1cccc(-c2cc(CCCCCCc3ccc(O[C@H]4O[C@H](CO)[C@@H](O)[C@H](O)[C@@H]4O)c(-c4cccc(CC(=O)O)c4)c3)ccc2O[C@H]2O[C@H](CO)[C@@H](O)[C@H](O)[C@@H]2O)c1`, the activity change, negative = cytotoxicity is 10.9% [at 0.349 µM] (inactive). The same measure, in the same setting: the same measure for `C=C[Si](OC(=C)C)(OC(=C)C)OC(=C)C`: 8.61% (inactive); for `O=C(O)CCn1c2c(c3ccccc31)C[C@H](NS(=O)(=O)c1ccc(F)cc1)CC2`: 10.4% [at 42.5 µM] (inactive). Regarding `CCCCCCCCCCCCCCCCCC[N+](C)(C)Cc1ccccc1`, the Potency was 55 µM (active). Consider `C[Si](C)O[Si](C)C`, for which the “activity change, negative = cytotoxicity” value was -13.9% (inactive).
